Among the data in PubChem BioAssay AID504339 (National Center for Advancing Translational Sciences (NCATS), 2011) are Potency values, retold here.

In all, about 390,000 compounds went through this assay and about 17,000 (4.4%) were called active. Where a call stands in place of a potency, no number is given. About 8% were inconclusive and are not listed. The call rests on the fitted dose curve; in most records, active means well fitted inhibition curve with a large enough effect; inconclusive means small, poorly fitted or top-dose-only effect; inactive means no such curve, though single readings can be large or run the other way. The full list was thinned out, with actives kept by preference.
Potency means the concentration at half of the fitted maximal effect.

The target of the test is Lysine-specific demethylase 4A (Homo sapiens) (UniProt O75164). Kind of test: qHTS Assay for Inhibitors of JMJD2A-Tudor Domain. Further: nearly all actives have a fitted effect of over 50% in size. As to conditions: AlphaScreen JMJD2A-Tudor / H3K4me3 peptide binding; series mostly up to 114 µM. From the text: JMJD2A is a jumonji-domain-containing lysine demethylase that uses Fe(II) together with 2-OG to effect oxidative demethylation of histones. Methylation is one of many […] modification that affect epigenetic transcription. […] It is proposed that the functions of JmjD2A binding to the histones, is to maintain marks after they are installed and to spread the modifications by […], establishing a self-propagating cycle for rapid methylation over a large area of chromatin. […] Thus, small molecule targeting of the JMJD2A-tudor domain interaction with its target methylhistone mark is expected to enable sophisticated experiments probing the fine regulatory pathways leading to selective demethylation of a given methyllysine locus based on the methylation state of adjacent histone marks. A quantitative high throughput AlphaScreen has been developed to identify small molecule inhibitors based on a protocol published by NCGC and SGC [4].
Chain of Lysine-specific demethylase 4A (Homo sapiens) (O75164 whole entry, looked up, the tested form may be a part): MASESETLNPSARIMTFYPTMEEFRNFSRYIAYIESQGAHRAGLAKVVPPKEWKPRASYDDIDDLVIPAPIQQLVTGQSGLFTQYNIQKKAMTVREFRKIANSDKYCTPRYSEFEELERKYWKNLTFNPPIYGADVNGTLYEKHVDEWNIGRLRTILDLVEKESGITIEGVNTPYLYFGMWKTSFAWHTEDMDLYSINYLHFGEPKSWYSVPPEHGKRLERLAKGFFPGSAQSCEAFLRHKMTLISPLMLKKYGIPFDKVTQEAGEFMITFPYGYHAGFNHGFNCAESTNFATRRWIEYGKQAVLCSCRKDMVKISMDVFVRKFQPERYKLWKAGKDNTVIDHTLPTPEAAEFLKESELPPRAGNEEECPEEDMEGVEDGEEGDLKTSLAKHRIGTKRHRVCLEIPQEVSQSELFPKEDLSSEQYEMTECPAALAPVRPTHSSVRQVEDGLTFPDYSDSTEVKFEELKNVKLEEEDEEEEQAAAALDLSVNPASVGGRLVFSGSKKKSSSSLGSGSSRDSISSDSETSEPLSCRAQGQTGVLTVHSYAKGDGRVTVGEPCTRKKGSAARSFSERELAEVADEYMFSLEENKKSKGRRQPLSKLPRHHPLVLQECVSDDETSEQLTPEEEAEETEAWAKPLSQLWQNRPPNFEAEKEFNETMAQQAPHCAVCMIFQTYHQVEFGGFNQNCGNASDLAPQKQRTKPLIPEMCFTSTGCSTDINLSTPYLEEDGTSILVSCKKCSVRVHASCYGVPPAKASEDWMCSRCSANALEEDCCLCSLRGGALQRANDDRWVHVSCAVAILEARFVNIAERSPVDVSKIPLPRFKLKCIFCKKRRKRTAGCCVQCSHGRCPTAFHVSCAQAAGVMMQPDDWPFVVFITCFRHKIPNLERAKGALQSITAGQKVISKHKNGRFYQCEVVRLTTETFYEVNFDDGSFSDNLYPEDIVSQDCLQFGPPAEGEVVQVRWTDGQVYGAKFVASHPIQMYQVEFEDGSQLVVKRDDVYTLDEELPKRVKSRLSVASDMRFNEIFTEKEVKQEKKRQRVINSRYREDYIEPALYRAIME
Although AlphaScreen has significant advantages with its utility in a variety of epigenetic target assays, the primary screening data provided in this deposition should be used with caution due to the prevalence of screening artifacts. The top compound concentration tested was high (>100uM) in this assay, which increases number of actives and potential artifacts. An AlphaScreen counterscreen is highly recommended to be run against any putative actives to eliminate non-specific artifacts. Alternatively, one can use other AlphaScreen assays in PubChem to filter out promiscuous hits.
[1] Lee, J. et al. Distinct binding modes specify the recognition of methylated histone H3K4 and H4K20 by JMJD2A-tudor. Nat Struct Mol Biol. 15(1); 109-11. 2008. PMID: 18084306
[2] Yasgar, et al. Compound Management for Quantitative High-Throughput Screening. JALA. 2008 Apr;13(2):79-89. PMID: 18496600
[3] Inglese, et al. Quantitative high-throughput screening: a titration-based approach that efficiently identifies biological activities in large chemical libraries. Proc Natl Acad Sci. 1;103(31):11473-8. 2006. PMID: 16864780
[4] Quinn et al. A homogeneous method for investigation of methyl-dependent protein-protein interactions in epigenetics. Nucleic Acids Res., 38(2):e11. 2010. PMID: […]
[5] Baell,Holloway. New substructure filters for removal of pan assay interference compounds (PAINS) from screening libraries and for their exclusion in bioassays. J Med Chem. 53(7):2719-40. 2010. PMID: 20131845
NIH Molecular Libraries Probe Production Network [MLPCN]
NIH Chemical Genomics Center [NCGC]
Structural Genomics Consortium (SGC)
To each well of a 1,536w plate, 2ul of JMJD2A-Tudor (final 100nM) and 1ul biotinylated histone peptide methylated at Lys4 [b-H3(1-18)K4me3] (final 50nM) were added in 1x PBS buffer, pH 7.4, containing 0.01% Tween-20, using a nanoliter dispenser. Formation of a protein-peptide complex proceeded at room temperature for 30 min. A Kalypsys pin-tool transferred 23nl of library compound solution in DMSO to each well. Following a 30 min incubation of the protein-peptide complex with compounds at room temperature, a mixture of 40 µg/mL each streptavidin-coated donor and nickel chelate acceptor AlphaScreen beads (final 10 µg/mL) was added in a 1ul dispense for a final volume of 4ul, followed by a brief centrifugation (1000 rpm, 1 min). Plates were incubated protected from the light for 20 min at room temperature. Microplates were then read on an EnVision multilabel plate reader using the 1,536 plate HTS AlphaScreen aperture (excitation time 80 ms, measurement time 240 ms).
On the technique in general: qHTS replaces the single test concentration by a dilution series.
On to `CCOc1ccccc1NC(=O)Cn1c(=O)n(-c2cccc(C)c2)c(=O)c2c1c1cc(OC)ccc1n2C`, for which the Potency result is “inactive”.
Next, `COc1ccc(C2Nc3cccc(OC)c3C(=O)N2Cc2ccccc2)cc1COc1ccc(NC(C)=O)cc1` (centres undefined): 56.2 µM (active); `O=c1[nH]c2ccccc2s1`: “inactive”.
Next, `CCn1c(SCC(=O)NC2CC2)nnc1-c1ccncc1`: “inactive”.
Take `COc1cc(/C=N/O)cc(Br)c1OCc1cccc(Cl)c1`: the Potency entry is “inactive”.
Next, `O=C(Cn1cc(C(F)(F)F)ccc1=O)N/N=C/c1ccc(Cl)cc1Cl`: “inactive”; `CCc1cccc(NC(=O)CN(c2ccc(C)c(C)c2)S(=O)(=O)c2ccsc2C(=O)OC)c1`: “inactive”; `COc1cccc2cc(-c3cc(=O)oc4cc(C)c(O)cc34)oc12`: “inactive”.
The entry for `COc1ccc(Cl)cc1NC(=O)c1sc2nc3c(cc2c1N)CN(C)CC3` is “inactive”; for `CCN1CCN(CCNC(=O)c2ccc(/C=C3/Sc4ccccc4N(Cc4cccc(C)c4)C3=O)cc2)CC1` it is 50.1 µM (active).
In the case of `CC(C)OP(=O)(OC(C)C)C(Nc1ccccc1)c1cccc([N+](=O)[O-])c1` (centres undefined), the Potency result is “inactive”.
Next, `CC1=NOC(=O)/C1=C\c1ccccc1`: 25.1 µM (active); `COc1ccc(CNC(=O)c2cc3cccc(OC)c3oc2=O)cc1`: “inactive”.
In the case of `O=C(/C=C/c1ccccc1)Nc1cc(-c2nc3cc(Cl)ccc3o2)ccc1Cl`, the Potency result is “inactive”.
The entry for `CCOc1ccc(N2CC(C)Cn3c2nc2c3c(=O)n(Cc3c(F)cccc3Cl)c(=O)n2C)cc1` (centres undefined) is “inactive”.
In the case of `C=CCn1c(SCC(=O)NC)nnc1C12CC3CC(CC(C3)C1)C2`, the Potency result is “inactive”.
Next, `CCOC(=O)N1CCc2c(sc3c2C(=O)NC(c2ccccc2F)N3)C1` (centres undefined): “inactive”; `COC(=O)c1ccccc1NC(=O)c1ccc2c(=O)n3c(nc2c1)CCCCC3`: “inactive”; `C=CCn1c(=S)sc2c(=O)[nH]c(C)nc21`: “inactive”.
Next, `O=C(CS(=O)(=O)c1cccc2nsnc12)N1CCN(c2cccc(Cl)c2)CC1`: “inactive”.
The figure for `CCOc1cccc2c1N[C@@H](c1ccc(C(=O)O)cc1)[C@H]1CC=C[C@@H]21` is 22.4 µM (active).
For the molecule `Cc1ccc(S(=O)(=O)N2CCOCC2)cc1C(=O)Nc1ccccc1N1CCCC1`, the Potency entry is “inactive”.
As to `CC(=O)Nc1cc(C(=O)NCc2ccc(F)cc2Cl)ccc1Sc1ccc(Cl)cc1`, the Potency result is “inactive”.
Next, `O=C(CC(=O)N/N=C\c1ccc(F)cc1)NCCc1ccccc1`: “inactive”; `COC(=O)c1cccc(N(CC(=O)NCC2CCCO2)C(=O)CCC(=O)Nc2cc(C)on2)c1` (centres undefined): “inactive”.
Next, `O=C(NCCc1ccc(Cl)cc1)c1ccc2c(c1)N(Cc1ccc(F)cc1)C(=O)CS2`: “inactive”.
Next, `COc1ccc(C(=O)COC(=O)CCCC(=O)Nc2cc(C(F)(F)F)ccc2Cl)cc1`: “inactive”; `CCOC(=O)N1CCN(C(=O)C(=O)Nc2sc3c(c2C#N)CC(C)(C)OC3)CC1`: “inactive”.
As for `O=C(Nc1ccc(Br)cc1)c1ccc(Br)c(S(=O)(=O)NCc2ccccc2)c1`, the Potency entry was “inactive”.
On to `COc1ccc(N2C(=O)CSC23C(=O)N(Cc2cccc(F)c2)c2ccccc23)cc1Cl` (centres undefined), for which the Potency result was “inactive”.
The entry for `Cc1ccc(-c2nnc(Nc3cccc(Br)c3)c3ccccc23)cc1S(=O)(=O)NCC1CCCO1` (centres undefined) is “inactive”.
Next, `O=C(O)/C=C/C(=O)NNc1ccc([N+](=O)[O-])cc1`: 31.6 µM (active).
`COc1ccc(S(=O)(=O)NCC(c2ccco2)N2CCOCC2)cc1` (centres undefined): the Potency result was “inactive”.
On to `CCN(C(=O)CSc1ncn[nH]1)c1cccc2ccccc12`, for which the Potency was 3.16 µM (active).
Regarding `COc1ccc(C2Nc3ccc(NC(=O)COC(C)=O)cc3C(=O)N2Cc2ccccc2)cc1COc1ccc(NC(C)=O)cc1` (centres undefined), the Potency was 79.4 µM (active).
Next, `COc1cc(NC(=O)c2nn(-c3ccc(C)cc3)c(=O)c3c2c2ccccc2n3C)cc(OC)c1OC`: “inactive”.
The entry for `CCCNc1ncnc2c1c(-c1ccccc1)cn2-c1ccc(OCC)cc1` is “inactive”.
The figure for `S=c1[nH]nc(-c2cccs2)n1/N=C/c1cccs1` is 10 µM (active); for `CCn1c(=O)cc(OCC(=O)Nc2cc(Cl)c(OC)cc2OC)c2ccccc21` it is “inactive”; for `O=C(c1ccc(CSc2ccccc2)cc1)N1CCCCCC1` it is “inactive”.
As to `O=C(NCc1ccc2c(c1)OCO2)C12CC3CC(CC(C3)C1)C2`, the Potency result was “inactive”.
Next, `COC(=O)C1=C(C)N(c2ccc(Br)cc2)C(=O)/C1=C\c1ccco1`: 17.8 µM (active); `COc1cc(-c2cc3n(C)c(C)c(CCC(=O)Nc4ccc(F)cc4)c(=O)n3n2)cc(OC)c1OC`: “inactive”; `CC(OC(=O)CN1C(=O)COc2ccccc21)C(=O)NCc1ccc(F)cc1` (centres undefined): “inactive”.
The entry for `CCOCCCNC(=O)c1c(NC(=O)Cc2coc3ccc(C)cc23)sc2c1CCC2` is “inactive”.
Take `Cc1c(NC(=O)CN(C)CC(=O)Nc2ccc(F)c(F)c2F)c(=O)n(-c2ccccc2)n1C`: the Potency entry was “inactive”.
The entry for `CCN(c1ncnc2c1cnn2-c1ccc(C)cc1)C1CCCCC1` is “inactive”; for `O=C(NCc1ccccc1Cl)C1=Cc2cc(Br)ccc2OC1` it is “inactive”; for `Cc1ccc(-c2nnc(SCc3ccccc3C)o2)cc1` it is “inactive”.
The entry for `COc1ccc(CCNC2=C(Cl)C(=O)N(Cc3ccccc3)C2=O)cc1OC` is “inactive”; for `O=C(CSc1ncc(-c2ccccc2)[nH]1)Nc1ccc(F)cc1F` it is “inactive”; for `CCOc1cc(C2C(C(=O)OC)=C(C)NC3=C2C(=O)c2ccccc23)ccc1O` (centres undefined) it is 50.1 µM (active).
Regarding `COc1ccc(OCCn2ccnc2C)cc1`, the Potency was 1 µM (active).
On to `CC(C)(C)OC(=O)N1CCC(NC(=O)c2[nH]cnc2C(=O)N[C@@H](Cc2ccccc2)C(=O)OCc2ccccc2)CC1`, for which the Potency result is “inactive”.
The entry for `CCOCCCn1c(SCC(=O)Nc2ccc(CC)cc2)nc2ccccc2c1=O` is “inactive”.
In the case of `CC1=C(C(=O)OCC(C)C)C(c2ccc(OCc3ccccc3)cc2)N2C(=O)CCSC2=N1` (centres undefined), the Potency entry was “inactive”.
For `Cn1c(=O)c2c(SCC(=O)N3CCc4ccccc43)nc(-c3ccc(Cl)cc3)nc2n(C)c1=O`, the Potency result is “inactive”.
As to `O=C(NC(=O)c1ccccc1N1CCCCC1)Nc1ccc(Br)cc1`, the Potency entry was “inactive”.
Consider `Cc1ccc(-c2cc(C(=O)Oc3ccccc3Cl)no2)cc1C`, for which the Potency result is “inactive”.
The entry for `COc1ccc(OC)c(CNC(=O)Cn2nc(C)c3c(C)n(-c4ccccc4)nc3c2=O)c1` is “inactive”; for `COc1ccc(CC(=O)N[C@@H](CCSC)c2nc3ccccc3[nH]2)cc1` it is “inactive”; for `CC1CCC2(CC1)N=C(c1ccccc1)C(=O)N2CC(=O)Nc1ccc(F)c(Cl)c1` (centres undefined) it is “inactive”.
The entry for `CN(C)/C=C/C(=O)c1ccccc1F` is “inactive”; for `Cc1ccc(S(=O)(=O)NCCC(c2ccccc2)c2ccccc2)cc1C(=O)O` it is 79.4 µM (active).
